Potency data for 21 compounds are collected here from PubChem BioAssay AID1347156 (National Center for Advancing Translational Sciences (NCATS), 2019).

Records with an inconclusive call do not appear. Activity calls are given as the source filed them. Calls come from the whole dose curve; as a rule, active = well fitted cell-killing curve with a large enough effect; inconclusive = small, poorly fitted or top-dose-only effect; inactive = flat fitted curve, though single readings scatter.

The assay can be described thus: DAPI mCherry counterscreen qHTS for Zika virus inhibitors. Note: nearly all actives have a fitted effect of over 55% in size. Put shortly: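 Vero cells (5,000/well), plated overnight, given compounds then recombinant ZIKV-mCherry at MOI 1 for 48-72 hrs at 37 degrees C; PFA-fixed, Hoechst-stained and imaged; nuclei counted and mCherry-positive cells scored as percent infection.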
Potency is the fitted concentration of half-maximal effect.

Take `CC1(COc2ccc(CC3SC(=O)NC3=O)cc2)CCCCC1` (stereo unspecified): the Potency is 31.6 µM (active). Take `O=C(NCc1ccc(Oc2ccccc2)cc1)c1nc(-c2cc(Br)c(O)c(Br)c2)no1`: the Potency is 8.91 µM (active). `O=C(O)C1(Cc2cccc(Nc3nccs3)n2)CCC(Oc2cccc(Cl)c2F)CC1` (stereo unspecified): the Potency is 17.8 µM (active).

With `CN(C)[C@@H]1C(=O)C(C(N)=O)=C(O)[C@@]2(O)C(=O)C3=C(O)c4c(O)cccc4C[C@H]3C[C@@H]12`, the Potency entry is “inactive”. Turning to `N#CC(C#N)=C(N)/C(C#N)=C/c1cc(O)c(O)c(O)c1`, the Potency entry was “inactive”. The result for `O=C(Nc1ccc(-c2ccc(Cl)c(Cl)c2)cc1)C1=C(O)c2ccccc2S(=O)(=O)N1` reads 8.91 µM (active); that for `O=c1c(O)c(-c2ccc(O)cc2O)oc2cc(O)cc(O)c12`, “inactive”. For the compound `N#Cc1ccc(N2N=C3c4ccc(C(=O)O)cc4CC[C@@H]3[C@@H]2C2CCCC2)cc1Cl`, the Potency was 4.47 µM (active). Regarding `COc1ccc(Cl)c(Nc2nc3ccccc3nc2NS(=O)(=O)c2cccc(NC(=O)C(C)(C)N)c2)c1`, the Potency was 22.4 µM (active). As for `Cc1cc(C)c2c(c1)C(N(Cc1cc(C(F)(F)F)cc(C(F)(F)F)c1)c1nnn(C)n1)CCCN2CC1CCC(C(=O)O)CC1` (stereo unspecified), the Potency is 35.5 µM (active).

On to `CC(=O)Nc1ccc(S(=O)(=O)O)c2cc(S(=O)(=O)O)c(N=Nc3ccc(N=Nc4ccc(S(=O)(=O)O)cc4)c4ccc(S(=O)(=O)O)cc34)c(O)c12`, for which the Potency result was “inactive”. As for `CC(=O)Oc1cc2c(c(C)c1OC(C)=O)CC=C1[C@@]2(C)CC[C@@]2(C)[C@H]3C[C@](C)(C(=O)O)CC[C@]3(C)CC[C@]12C`, the figure is 2.82 µM (active); as for `Oc1cc2ccccc2c2ccccc12`, 10 µM (active). In the case of `CC(C)c1cc(C(C)C)c(CC(=O)NS(=O)(=O)Oc2c(C(C)C)cccc2C(C)C)c(C(C)C)c1`, the Potency was 10 µM (active). For the compound `CC1CCN(C(c2ccc(F)cc2)c2ccc(C(C)C(=O)O)cc2-c2ccc(C(F)(F)F)cc2)CC1` (stereo unspecified), the Potency was 8.91 µM (active). Turning to `Cc1c(C)n(Cc2ccc(-c3ccccc3C(=O)O)cc2)c2ccc(C(=O)N[C@@H](C)c3ccc([N+](=O)[O-])cc3)cc12`, the Potency is 35.5 µM (active). The result for `Nc1c(S(=O)(=O)O)cc(Nc2ccc(Nc3nc(Cl)nc(Nc4ccc(S(=O)(=O)O)cc4)n3)c(S(=O)(=O)O)c2)c2c1C(=O)c1ccccc1C2=O` reads “inactive”; that for `O=C(Nc1c(C(=O)O)oc2ccccc12)c1ccc(C(F)(F)F)cc1`, “inactive”.

On to `CCCCc1nn2c(=O)cc(COC(=O)c3ccc(NC(=O)c4ccccc4Cl)cc3)nc2s1`, for which the Potency was 22.4 µM (active). On to `O=C(OC1Cc2c(O)cc(O)cc2OC1c1cc(O)c(O)c(O)c1-c1c(C2Oc3cc(O)cc(O)c3CC2OC(=O)c2cc(O)c(O)c(O)c2)cc(O)c(O)c1O)c1cc(O)c(O)c(O)c1` (stereo unspecified), for which the Potency result is “inactive”. For the compound `COc1ccc(/C=C(\C#N)c2nc(-c3cc4c(ccc5ccccc54)oc3=O)cs2)cc1O`, the Potency was 1 µM (active).
